Assay results taken from PubChem BioAssay AID2288 (National Center for Advancing Translational Sciences (NCATS), 2010).
The whole screen tested about 340,000 compounds, of which fewer than 10 were called active. Roughly 2% stayed inconclusive and do not appear here. The list is a sample of the results. Values without a mark were called inactive. Calls follow the shape of the dose curve; as a rule, active = well fitted curve in the direction sought with a large enough effect; inconclusive = small, poorly fitted or top-dose-only effect, or another doubt; inactive = no such curve, though single readings can be large or run the other way.

Experiment: qHTS Assay for Modulators of miRNAs and/orActivators of miR-21;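 also: % of control where 0% means no effect; miR-21 action dims this reporter so a rising signal means less miR-21 action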
Conditions: HeLa miR-21 FLuc reporter, luciferase, 48 h; series mostly up to 38.3 µM; activity change, positive = activation: at the top concentration
From the text: MLSCN Grant: 1 R21 NS059478-01 Assay Provider: Qihong Huang, The Wistar Institute NCGC Assay Overview: MicroRNAs (miRNAs) are endogenously encoded small (~20-25 nucleotides), nonprotein-coding RNAs that are involved in post-transcriptional repression of target messenger RNAs (mRNAs) (Le and Hannon, 2004). Estimated to be involved in the regulation of 30% of all protein-coding mRNAs (Filipowicz et al., 2008), miRNAs play a significant role in many biological processes including cellular differentiation and tissue development (Ghildiyal and Zamore, 2009).
NCGC Assay Protocol Summary: Reagents: HeLa cells stably expressing firefly luciferase (FLuc) under the control of a CMV promoter (upstream) and a miR-21 binding sequence directly downstream of the gene. These cells endogenously express miR-21. Control compounds used were compound C3 (provided by collaborator), N6-phenyladenosine (MP Biomedicals, 0215379625), and DMSO. Assay Summary: 6uL of HeLa miR-21-FLuc cells in assay buffer (DMEM, Invitrogen #21063-029; 10% FBS, HyClone #SH30071.03) were dispensed at 2000cells/well (3.3 x 10^5 cells/mL) into Greiner solid-white TC-treated 1536-well plates using a Multidrop Combi (Thermo Fisher Scientific). Plates were incubated for one hour at 37 degree Celsius, 95% humidity, 5% CO2. These assay plates were then treated with 23nL of compound or DMSO using a Kalypsys pin tool, which allows for delivery of a 24-point titration of each compound to the assay plate, with a final compound concentration ranging from approximately 40uM to 5pM. Assay plates were then incubated for 48 hours. After incubation, plates were allowed to come to RT for one hour prior to delivery of 3uL of 3X luciferase detection reagent. After a 15 minute incubation to allow for cell lysis, luciferase activity was measured using a ViewLux CCD imager (PerkinElmer), with an average exposure time of 2-12 seconds. Keywords: NIH Roadmap, MLPCN, MLSMR, qHTS, miR-21, microRNA, firefly luciferase, FLuc.

Compound | activity change, positive = activation [%]
CCOc1ccc(CCNC(=O)c2ccc3c(c2)sc2nc(-c4ccc(F)cc4)cn23)cc1OCC | 1.62
Cc1cc(NC(=O)c2ccc(-c3ccc(Cl)cc3)o2)cc(-c2nc3ncccc3o2)c1O | 2.05
O=C(CSc1oc(-c2ccco2)nc1S(=O)(=O)c1ccccc1)c1ccc(Cl)cc1 | 8.21
COc1cccc(CNC(=O)Cc2csc3nc(-c4ccccc4)cn23)c1 | -0.468
Cc1ccc(NC(=O)c2ccc(CN3CC(=O)N4CCCCC4C3=O)cc2)c(Cl)c1 (stereo not given) | 1.68
O=C(Cn1ncn2nc(-c3cccs3)cc2c1=O)NCc1cccc(Br)c1 | -2.62
Cc1ccc(C)c(OCC(=O)Nc2sc3c(c2C#N)CCCC3)c1C | -1.24
COc1cccc(N2CCN(S(=O)(=O)c3cc(Br)cc4c3N(C(=O)C3CC3)CC4)CC2)c1 | -0.588
CCNS(=O)(=O)c1cc(-c2nnc(Nc3cccc(C(F)(F)F)c3)c3ccccc23)ccc1C | -0.871
Cc1nn(-c2ccc(N3CCCCC3)nn2)c(C)c1CCC(=O)NCc1ccccc1F | 18.3
CCOc1ccc(N(CC)C(=O)c2cc3c(=O)oc4ccccc4c3s2)cc1 | -10.1
CCCN(CCC)S(=O)(=O)c1ccc(C(=O)Nc2sc3c(c2C(=O)OC)CCN(CC)C3)cc1 | 22.1
COC(=O)c1ccccc1NC(=O)c1cc(-c2ccccc2O)no1 | 5.97
COC(=O)CC1Oc2ccccc2-n2cc(-c3ccccc3)nc21 (stereo not given) | 12.2
CCc1cc2c(cc3c(=O)n(CC(=O)N4CCN(c5cc(Cl)ccc5C)CC4)ncn32)s1 | 0.215
CCOC(=O)c1ccc(NC(=O)Cn2cc(S(=O)(=O)Cc3ccccc3F)c3ccccc32)cc1 | -1.64
CCOC(=O)c1cnc2c(C)cc(C)cc2c1Nc1ccc(N2CCOCC2)cc1 | -4.37
Cc1cccc(CNC(=O)c2cnc3sc(N4CCCCC4)nn3c2=O)c1 | -1.19
Cc1nn(-c2ccc(N3CCCCC3)nn2)c(C)c1CCC(=O)NCc1ccc(F)cc1 | -12.7
Cc1cccc(-n2ccnc2SCC(=O)Nc2cccc3ccccc23)c1C | 5.86
CCOc1ccc(C(=O)c2cn(Cc3ccccc3OC)c3ccc(F)cc3c2=O)cc1 | 1.46
CCOC(=O)c1cccc(NC(=O)c2cc(CN3CCCC3)on2)c1 | -64
O=C(Nc1ccc2nc(SCCOc3ccccc3Cl)sc2c1)c1ccco1 | 9
Cc1ccc2c(=O)cc(C(=O)Nc3sc4c(c3C(=O)NCc3cccnc3)CCCC4)oc2c1 | 1.15

Compound | activity change, positive = activation [%]
Cc1ccc(CN2C(=O)SC(Nc3ccccc3)C2=O)cc1 (stereo not given) | 2.92
O=C(CCS(=O)(=O)c1cc(Br)cc2c1N(C(=O)C1CC1)CC2)Nc1ccc(C(F)(F)F)cc1 | -1.46
O=S(=O)(c1ccc(C2CCCCC2)cc1)N1CCN(c2ccc(Cl)c(Cl)c2)CC1 | -2.63
O=C(NCCC1=CCCCC1)c1ccc2c(c1)N(Cc1ccccc1F)C(=O)c1ccccc1S2(=O)=O | 5.95
CN(C)S(=O)(=O)c1ccc(C(=O)N(Cc2cccnc2)c2nc3c(F)cc(F)cc3s2)cc1 | -11.5
CCNC(=O)Cn1nc(C)n2c(cc3c(OC)cccc32)c1=O | -0.737
CCn1cc(C(=O)N2CCN(c3cc(C)ccc3C)CC2)c(=O)c2cc(S(=O)(=O)N(C)C3CCCCC3)ccc21 | 0.0352
CCC(=O)N1CCc2cc(CNC(=O)Nc3ccccc3Cl)ccc21 | -28.9
Cc1cc(C)c(NC(=O)c2cc3sc(Cl)cc3n2C)c(C)c1 | 0.326
COc1ccc(C(F)(F)F)cc1NC(=O)c1sc2nc(-c3cccs3)ccc2c1N | -11.7
Cc1cc2n(n1)C(c1cc(C(C)(C)C)c(O)cc1O)Nc1ccccc1-2 (stereo not given) | 10.5
CCc1ccc(C2C(C(=O)Nc3ccccc3)=C(C)Nc3c(C(=O)Nc4ccc(C)cc4)cnn32)cc1 (stereo not given) | 18.4
Cc1ccc(C)c(N2C(=O)N(Cc3c(F)cccc3Cl)c3ccccc3S2(=O)=O)c1 | 19.2
Clc1cccc(-n2ncc3c(NCCc4ccccc4)ncnc32)c1 | -34
CCOc1ccc(N2CC(C)Cn3c2nc2c3c(=O)n(Cc3c(F)cccc3Cl)c(=O)n2C)cc1 (stereo not given) | -3.48
CCc1cc2c(cc3c(=O)n(CC(=O)N4CCN(c5cc(Cl)ccc5C)CC4)nc(CC)n32)s1 | -0.281
COc1ccc(-n2ccnc(NCCc3ccc(Cl)cc3)c2=O)cc1OC | 24.5
O=C1CCCc2cc(S(=O)(=O)N3CCCC(C(=O)NCc4ccccc4)C3)ccc2N1 (stereo not given) | 7.69
CCOC(=O)c1c(NC(=O)c2cc(CC)on2)sc(C(C)=O)c1C | -1.99
CCOc1ccc(N(CC)C(=O)C2CCN(S(=O)(=O)c3cccc4nonc34)CC2)cc1 | 0.642
COc1ccccc1C1C(C(=O)N2CCCCC2)=C(C)Nc2nc3ccccc3n21 (stereo not given) | 0.0662
O=C(Nc1c(-c2ccc(F)cc2)nc2ccccn12)c1cccc(F)c1 | -1.07
O=C(CCn1c(=O)c2sccc2n(Cc2ccc(F)cc2)c1=O)NCc1ccc2c(c1)OCO2 | 0.239
COc1cc(OC)cc(-c2nc3nc(C)c(CCC(=O)Nc4ccccc4)c(C)n3n2)c1 | -4.08

Compound | activity change, positive = activation [%]
Cc1ccccc1-c1nc2scc(CCNC(=O)C(=O)Nc3ccc(F)cc3F)n2n1 | 0.0996
Cc1cccc2nc(-c3ccc(Cl)s3)c(Nc3ccc4c(c3)OCCO4)n12 | -42.6
O=C(Cn1c(=O)n(Cc2ccccc2)c(=O)c2sc3ccccc3c21)Nc1ccccc1F | -6.8
COc1ccc(-c2cc(-c3ccccc3)nc3c2COc2ccc(Cl)cc2-3)cc1 | -0.778
Cc1ccc(S(=O)(=O)c2nc(-c3cccs3)oc2N2CCCCC2)cc1 | 1.01
Cc1cccc(NC(=O)Cn2cc(S(=O)(=O)Cc3ccccc3Cl)c3ccccc32)c1 | 7.43
O=C(NC1CC(=O)N(c2ccc(F)cc2)C1)c1cccs1 (stereo not given) | -2.97
COc1ccc(Cl)cc1S(=O)(=O)N1CCC(c2ccncc2)CC1 | 12.3
CC(C)CC(NS(=O)(=O)c1ccc2c(c1)oc(=O)n2C)C(=O)NCc1ccccc1Cl (stereo not given) | -0.815
CCc1ccccc1NC(=O)CSc1nnc(-c2ccccc2)c(-c2ccccc2)n1 | 13.9
CCCc1nn2c(=O)cc(COC(=O)c3ccc(NC(=O)COc4ccc(F)cc4)cc3)nc2s1 | -7.11
CCOc1ccccc1CNC(=O)c1ccc2c(c1)nc1n2CCC(C)C1 (stereo not given) | -0.912
COc1ccc2c(c1)C=C(C(=O)NCc1cc(Br)ccc1OC)CO2 | 4.49
CC(C)Cn1c(-c2ccc(S(=O)(=O)N3CCOCC3)cc2)csc1=Nc1cc(Cl)ccc1Cl | -1.77
O=C(Cc1ccc(Cl)cc1)NCC(c1cccs1)S(=O)(=O)c1ccc(Cl)cc1 (stereo not given) | 14.4
COc1cc(OC)c(NC(=O)c2cnc(N3CCCC3)nc2C)cc1Cl | -8.6
Cc1ccc(C(=O)COC(=O)C(Cc2c[nH]c3ccccc23)NC(=O)c2ccc(Br)cc2)cc1 (stereo not given) | -3.65
Cc1cc(N2CCN(c3cccc(C(F)(F)F)c3)CC2)n2nc(-c3ccccc3)nc2n1 | 1.74
CCCNC(=O)c1ccc(Cn2c(SCC(N)=O)nc3ccccc3c2=O)cc1 | -24.5
Cn1c(=O)c(C(=O)O)nn(-c2ccccc2)c1=O | 3.23
Cc1ccc(OCC(=O)Nc2ccc(OCc3cc(=O)n4c(C)csc4n3)cc2)cc1C | -2.25
COc1cc(OC)c(NC(=O)c2c3c(nn2C)-c2ccccc2SC3)cc1Cl | 1.84
COC(=O)c1ccccc1NC(=O)Cn1c(=O)n(-c2cccc(C(F)(F)F)c2)c(=O)c2c(C)c(C)sc21 | 0.641
Brc1ccc2c(c1)NC(c1cccnc1)=NC(c1ccccc1)=N2 | -10.5

Compound | activity change, positive = activation [%]
CCOC(=O)c1cc(-c2ccccc2)n(CCC(=O)Nc2ccccc2CC)c1C | -4.44
COc1ccccc1-c1nnc(C2CCN(C(=O)c3ccc(Cl)cc3)CC2)o1 | -3.37
CCCCN(C)c1nnc(NC(=O)Nc2ccc(Br)c(C)c2)s1 | -3.2
CCOC(=O)Cn1c(=O)n(C2CCCCC2)c2nc(-c3cccc(OC)c3)nc(C(N)=O)c21 | -0.638
Cc1cc(C)c(NC(=O)CCc2c(C)nc3c(c(C)nn3C(C)(C)C)c2C)c(C)c1 | 4.5
O=C(NC1CC(=O)N(c2ccc(F)cc2)C1)c1ccc(S(=O)(=O)N2CCCC2)cc1 (stereo not given) | -5.5
Cc1ccc(-c2nnc(Nc3ccc(OCC(N)=O)cc3)c3ccccc23)cc1S(=O)(=O)NCC1CCCO1 (stereo not given) | -3.57
O=C(c1ccc(Br)cc1)N(Cc1cccs1)c1ccc(F)cc1 | 15.3
CC1=C(C(=O)OCC2CCCCC2)C(c2c(F)cccc2Cl)CC(=O)N1 (stereo not given) | -3.1
Cc1ccc(OCCSc2nc(C)c(Cc3ccccc3)c(=O)[nH]2)cc1 | -0.304
CCOc1ccc(-c2cc(C)n3nc(C(=O)Nc4ccc(C)c(C)c4)cc3n2)cc1 | -15.3
Cc1ccc2oc3c(c(=O)c2c1)C(c1ccc(O)cc1)N(Cc1ccc2c(c1)OCO2)C3=O (stereo not given) | 0.711
COc1ccc(-c2cc(C(=O)Nc3sc4c(c3C(N)=O)CCCC4)no2)cc1 | -12.6
COc1cccc(-c2cc(C(=O)Nc3ccc(C)cc3)[nH]n2)c1 | -37.4
CCCCN(CC)CCCNC(=O)c1nn(C)c2c1CSc1ccccc1-2 | -4.82
Cc1ccccc1CNC(=O)c1cccc(NC(=O)c2nsc3ccccc23)c1 | -48.8
COc1cc(NC(=O)c2cc3ccc4cccnc4c3[nH]2)cc(OC)c1OC | 1.22
Cc1nnc(NC(=O)CSc2nc3c([nH]c4ccccc43)c(=O)n2-c2cccc(Cl)c2)s1 | -7.48
Cc1ccc2nc(COc3ccccc3NC(=O)Nc3ccc(F)c(Cl)c3)cc(=O)n2c1 | -22.2
COc1ccc(-c2nc(Cn3c(=O)cc(C)c4c(C)nn(-c5ccccc5)c43)c(C)o2)c(OC)c1 | -21
CCOCCCNC(=O)c1ccc2nc(CCc3ccccc3)oc2c1 | -46.9
CCOc1cc(CNC(=O)c2sc3ncnc(N(C)C4CCCCC4)c3c2C)ccc1OC | 20.8
Cc1ccc(C)c(Cn2c(C(=O)O)c(CNCc3cccs3)c3ccccc32)c1 | 5.44
